PubChem BioAssay
A number with no mark means an inactive call. Where a call stands in place of a potency, no number is given. For some of these results: Potency and affinity values are given separately. Active and inactive are the calls of the source. Unless noted, no rule for the calls is given here.

What was measured:
[1] = antimalarial activity against Dd2 strain (AID 2302;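 active = growth inhibition above 50% at the single 2 µM test dose, taken to imply half-maximal potency below 2 µM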); settings: P. falciparum Dd2 in RBCs, LDH growth readout, 72 h; at 2 µM; active compounds read high
[2] = HepG2 cytotoxicity, primary screen, cytotoxicity control for P. falciparum antimalarial project, cell-based, ATP luminescence (AID 2303;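 active = inhibition above 50%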); settings: HepG2 viability, 24-48 h, at 10 µM, active compounds read high
[3] = target: L-lactate dehydrogenase (Plasmodium falciparum (isolate CDC / Honduras)) (UniProt Q27743); test: PfLDH activity inhibition – cell lysate, 3D7 strain, counter-screen for P. falciparum growth inhibition project (AID 2304); settings: P. falciparum 3D7 crude extract, LDH APAD/NBT absorbance; at 2 µM; active compounds read high
Chain of L-lactate dehydrogenase (Plasmodium falciparum (isolate CDC / Honduras)) (Q27743 whole entry, looked up): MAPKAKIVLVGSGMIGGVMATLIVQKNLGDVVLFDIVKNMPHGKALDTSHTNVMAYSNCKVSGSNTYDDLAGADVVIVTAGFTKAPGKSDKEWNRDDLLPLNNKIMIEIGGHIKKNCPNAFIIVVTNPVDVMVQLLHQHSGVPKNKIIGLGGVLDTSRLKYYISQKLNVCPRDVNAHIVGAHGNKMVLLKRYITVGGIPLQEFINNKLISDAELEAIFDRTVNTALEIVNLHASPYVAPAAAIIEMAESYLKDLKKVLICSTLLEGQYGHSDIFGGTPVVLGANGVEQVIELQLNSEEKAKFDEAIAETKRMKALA

[4] = inhibition of 3D7 malaria parasite growth – strain 3D7 (AID 2306); settings: P. falciparum 3D7 erythrocytic growth, LDH absorbance, 72 h; at 2 µM; active compounds read high
[5] = target: Calcium-dependent protein kinase 1 (Plasmodium falciparum (isolate 3D7)) (UniProt P62344); test: PfCDPK1 kinase inhibitors, biochemical, TCAMS library (AID 1159585; cut-off not given, nearly all actives have IC50 up to about 0.98 µM;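 also: inhibitors leave more ATP so luminescence rises with inhibition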); settings: recombinant PfCDPK1, Kinase-Glo ATP depletion luminescence
Chain of Calcium-dependent protein kinase 1 (Plasmodium falciparum (isolate 3D7)) (P62344 whole entry, looked up): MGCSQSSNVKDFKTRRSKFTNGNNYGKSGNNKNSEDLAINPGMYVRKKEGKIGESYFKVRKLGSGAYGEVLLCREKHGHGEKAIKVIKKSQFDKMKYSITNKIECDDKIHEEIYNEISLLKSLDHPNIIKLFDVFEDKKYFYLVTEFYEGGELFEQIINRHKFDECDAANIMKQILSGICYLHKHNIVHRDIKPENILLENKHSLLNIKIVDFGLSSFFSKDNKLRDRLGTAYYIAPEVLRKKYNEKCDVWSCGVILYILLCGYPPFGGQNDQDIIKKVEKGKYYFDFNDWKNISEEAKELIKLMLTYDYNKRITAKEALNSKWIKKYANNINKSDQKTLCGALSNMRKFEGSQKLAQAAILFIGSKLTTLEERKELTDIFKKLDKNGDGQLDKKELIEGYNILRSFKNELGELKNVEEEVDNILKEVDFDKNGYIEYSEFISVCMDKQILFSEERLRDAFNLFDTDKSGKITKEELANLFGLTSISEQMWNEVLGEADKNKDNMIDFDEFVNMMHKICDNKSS

[6] = target: Plasmodium falciparum protein kinase 6 (PK6, PF3D7_1337100) (UniProt Q8IDW1); test: PfPK6 kinase inhibitors, biochemical, TCAMS library (AID 1159586); settings: recombinant PfPK6, Kinase-Glo ATP depletion luminescence
Chain of Plasmodium falciparum protein kinase 6 (PK6, PF3D7_1337100) (Q8IDW1 1-305): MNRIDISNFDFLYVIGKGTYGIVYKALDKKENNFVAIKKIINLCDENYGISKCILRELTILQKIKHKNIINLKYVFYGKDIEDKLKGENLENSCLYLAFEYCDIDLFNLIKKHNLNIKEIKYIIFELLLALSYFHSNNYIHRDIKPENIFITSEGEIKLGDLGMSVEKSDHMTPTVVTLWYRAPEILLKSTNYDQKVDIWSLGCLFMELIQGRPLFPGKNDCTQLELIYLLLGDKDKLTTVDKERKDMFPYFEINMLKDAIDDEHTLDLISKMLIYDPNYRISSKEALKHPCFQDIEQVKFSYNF

[7] = target: Protein kinase 7 (PK7), Plasmodium falciparum 3D7 (PF3D7_0213400) (UniProt Q7YTF7); test: inhibition of Plasmodium PK7 catalytic activity – biochemical, TCAMS antimalarial set, Kinase-Glo luminescence (AID 1159587); settings: recombinant PfPK7, Kinase-Glo ATP depletion luminescence
Chain of Protein kinase 7 (PK7), Plasmodium falciparum 3D7 (PF3D7_0213400) (Q7YTF7 1-343): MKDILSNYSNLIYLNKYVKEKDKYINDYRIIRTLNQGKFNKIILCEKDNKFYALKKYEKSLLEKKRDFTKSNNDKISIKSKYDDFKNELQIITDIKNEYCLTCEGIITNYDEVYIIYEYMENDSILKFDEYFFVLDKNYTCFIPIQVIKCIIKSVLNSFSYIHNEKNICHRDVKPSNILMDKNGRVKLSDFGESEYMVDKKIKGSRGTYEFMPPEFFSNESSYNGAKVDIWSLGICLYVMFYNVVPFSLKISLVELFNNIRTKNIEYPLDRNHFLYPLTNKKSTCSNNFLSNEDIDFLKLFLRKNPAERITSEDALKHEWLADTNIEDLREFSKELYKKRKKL

[8] = target: Calcium-dependent protein kinase 4 (Plasmodium falciparum (isolate 3D7)) (UniProt Q8IBS5); test: PfCDPK4 kinase inhibitors, biochemical, TCAMS library (AID 1159588; cut-off not given, nearly all actives have IC50 up to about 0.91 µM); settings: recombinant PfCDPK4, Kinase-Glo ATP depletion luminescence
Chain of Calcium-dependent protein kinase 4 (Plasmodium falciparum (isolate 3D7)) (Q8IBS5 whole entry, looked up): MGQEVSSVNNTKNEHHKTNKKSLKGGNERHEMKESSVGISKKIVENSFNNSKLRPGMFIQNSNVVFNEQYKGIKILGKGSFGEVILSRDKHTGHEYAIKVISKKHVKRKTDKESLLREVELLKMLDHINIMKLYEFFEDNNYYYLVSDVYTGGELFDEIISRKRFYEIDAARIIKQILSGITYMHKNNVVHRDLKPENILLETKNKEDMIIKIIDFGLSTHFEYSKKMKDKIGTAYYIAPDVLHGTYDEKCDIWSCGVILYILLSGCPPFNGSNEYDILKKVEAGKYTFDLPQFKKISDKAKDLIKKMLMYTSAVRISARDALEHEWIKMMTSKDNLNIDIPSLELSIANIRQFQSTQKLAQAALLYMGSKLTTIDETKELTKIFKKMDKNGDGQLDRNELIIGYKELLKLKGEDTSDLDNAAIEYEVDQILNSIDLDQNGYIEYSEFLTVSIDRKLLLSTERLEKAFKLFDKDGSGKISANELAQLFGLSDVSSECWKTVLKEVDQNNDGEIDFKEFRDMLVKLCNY

Compound	growth inhibition [1]	inhibition [2]	inhibition [3] [%]	growth inhibition [4]	outcome [5]	outcome [6]	outcome [7]	outcome [8]
COc1ccc(S(=O)(=O)N(CC(=O)NN=C(C)c2cccs2)c2cc(C)cc(C)c2)cc1OC	43%	12%	-1	97% (active)	inactive	inactive	inactive	inactive
CS(=O)(=O)c1ccc(CCNCc2ccc(-c3ccc(CN(C(=O)C4CC(=O)c5ccccc54)C4Cc5ccccc5C4)cc3)nc2)cc1 (stereo not drawn)	21%	5%	-7	90% (active)	inactive	inactive	inactive	inactive
CCCc1cn2c3c(cc(C(=O)N[C@@H](Cc4ccccc4)[C@H](O)CNC4CCOCC4)cc13)N(CC)S(=O)(=O)CC2	98% (active)	2%	-2	97% (active)	inactive	inactive	inactive	inactive
CCCCOc1cc(CNCCCCCCNCc2cc(OCCCC)cc3ccccc23)c2ccccc2c1	92% (active)	99% (active)	-5	101% (active)	inactive	inactive	inactive	inactive
CC(=O)Nc1ccc(CN2CCC(NC(=O)c3ccc(-c4cccc(OC(C)C)c4)s3)CC2)cc1	13%	14%	-5	89% (active)	inactive	inactive	inactive	inactive
Cc1cc(=O)c(C2CCC(c3ccc(Cl)cc3)CC2)c(C)[nH]1 (stereo not drawn)	70% (active)	-13%	0	88% (active)	inactive	inactive	inactive	inactive
Cc1ccc(-c2cc(C(=O)Nc3ccc(S(=O)(=O)N4CCCCC4C)cc3)[nH]n2)c(O)c1 (stereo not drawn)	99% (active)	37%	0	100% (active)	inactive	inactive	inactive	inactive
CN1CCCN(Cc2ccc(-c3cccc(NC(=O)c4cccc(F)c4)c3)cc2)CC1	12%	28%	-3	91% (active)	inactive	inactive	inactive	inactive
OCCN1CCN(Cc2ccc(-c3ccc(-c4nc5ccccc5[nH]4)cc3)cc2)CC1	58% (active)	6%	-1	100% (active)	inactive	inactive	inactive	inactive
OC(CNCc1ccco1)Cn1c2ccc(Br)cc2c2cc(Br)ccc21 (stereo not drawn)	72% (active)	10%	-3	92% (active)	inactive	inactive	inactive	inactive
COC(=O)Nc1cc(C(F)(F)F)ccc1N1CCC(CNS(=O)(=O)c2ccc(OC)cc2)CC1	95% (active)	13%	0	99% (active)	inactive	inactive	inactive	inactive
CC(C)C[C@@H](CNC[C@H](CC(C)C)NC(=O)OC(C)(C)C)NC(=O)OC(C)(C)C	58% (active)	4%	1	88% (active)	inactive	inactive	inactive	inactive
O=C(Nc1nc(-c2ccccn2)cc2ccccc12)c1cccc(Cl)c1	72% (active)	59% (active)	-3	96% (active)	inactive	inactive	inactive	inactive
COc1ccc(CC(=O)NC(CCCN2CCC3(CC2)OCc2ccccc23)c2ccc(Cl)c(Cl)c2)cc1 (stereo not drawn)	53% (active)	40%	5	83% (active)	inactive	inactive	inactive	inactive
O=C(Cc1cnc[nH]1)Nc1cccc(-c2ccc(-c3nc4ccc(C(F)(F)F)cc4[nH]3)cc2)c1	99% (active)	10%	-1	102% (active)	inactive	inactive	inactive	inactive
c1cc(-c2cc3ccc(C4=NCCN4)cc3[nH]2)ccc1C1=NCCN1	99% (active)	15%	-1	97% (active)	inactive	inactive	inactive	inactive
O=C(NCc1ccc(Cl)c(Cl)c1)[C@H]1CNCCN1C(=O)c1ccccc1	4%	-5%	1	97% (active)	inactive	inactive	inactive	inactive
Cc1noc(-c2cccs2)c1C(=O)NC(C)c1cccc2ccccc12 (stereo not drawn)	95% (active)	-2%	-4	97% (active)	inactive	inactive	inactive	inactive
O=C(NCCCCN1CCC(O)(c2ccc3c(c2)OCO3)CC1)c1ccc(NC(=O)c2ccc(Cl)cc2)cc1	6%	15%	-1	86% (active)	inactive	inactive	inactive	inactive
O=C(/C=C/c1ccc(Cl)c(Cl)c1)N1CCC(CN2CCC(c3c[nH]c4ccncc34)CC2)CC1	72% (active)	44%	0	101% (active)	inactive	inactive	inactive	inactive
CCC(C)NC(=O)CN1CN(c2ccccc2)C2(CCN(C(=O)c3ccc(-c4ccccc4)cc3)CC2)C1=O (stereo not drawn)	100% (active)	-1%	-2	100% (active)	inactive	inactive	inactive	inactive

Compound	growth inhibition [1]	inhibition [2]	inhibition [3] [%]	growth inhibition [4]	outcome [5]	outcome [6]	outcome [7]	outcome [8]
O=C(NCc1ccccc1)NC1CCN(c2ccnc3cc(Cl)ccc23)C1 (stereo not drawn)	99% (active)	13%	-2	94% (active)	inactive	inactive	inactive	inactive
CCCCN(Cc1cnccc1-c1ccc(Br)cc1)c1ccc(C(O)(C(F)(F)F)C(F)(F)F)cc1	45%	10%	6	87% (active)	inactive	inactive	inactive	inactive
CN(c1ccc(F)cc1)S(=O)(=O)c1ccc(Cl)c(C(=O)Nc2cccc(C#N)c2)c1	58% (active)	5%	-4	95% (active)	inactive	inactive	inactive	inactive
CCN(CC)CCN(Cc1ccc(-c2ccc(Br)cc2)cc1)C(=O)Cn1c(CCc2cccc(F)c2F)nc(=O)c2ccccc21	74% (active)	37%	1	98% (active)	inactive	inactive	inactive	inactive
CCc1cc(NC(=O)Nc2ccnc3ccccc23)ccc1OC	24%	-6%	2	85% (active)	inactive	inactive	inactive	inactive
FC(F)(F)c1cnc(Sc2nnc(-c3ccncc3)o2)c(Cl)c1	96% (active)	10%	1	96% (active)	inactive	inactive	inactive	inactive
c1cc(CN2CCN(CCN3CCOCC3)CC2)cc(-c2cccc(-c3nc4ccccc4[nH]3)c2)c1	100% (active)	29%	-2	100% (active)	inactive	inactive	inactive	inactive
Cc1cccc(-c2nn(-c3ccccc3)cc2C(=O)Nc2nnc(C)o2)c1	63% (active)	38%	4	84% (active)	inactive	inactive	inactive	inactive
COc1ccccc1C(=O)Nc1ccc(Nc2nc(C)cc(N3CCOCC3)n2)cc1	22%	28%	-3	98% (active)	inactive	inactive	inactive	inactive
COc1cccc(Nc2nccc(NCC(O)c3cccc(C(F)(F)F)c3)n2)c1 (stereo not drawn)	27%	6%	-4	96% (active)	inactive	inactive	inactive	inactive
CN1CCCN(Cc2cccc(-c3cccc(NC(=O)c4cccc(C#N)c4)c3)c2)CC1	33%	18%	2	95% (active)	inactive	inactive	inactive	inactive
COc1ccc(-c2c(-c3ccc(OCc4ccccc4)cc3O)n[nH]c2C(F)(F)F)cc1	57% (active)	49%	2	93% (active)	inactive	inactive	inactive	inactive
CCCCCCN1CCC(NCc2ccc(Cl)cc2)CC1	9%	19%	-7	98% (active)	inactive	inactive	inactive	inactive
CN1CCC(C(=O)Nc2ccc(-c3ccc(-c4nc5ccccc5[nH]4)cc3)cc2)CC1	94% (active)	28%	5	101% (active)	inactive	inactive	inactive	inactive
CCCc1cc(C)ccc1OCCCON1C(NC(=O)OCC)=NC(NC(=O)OCC)=NC1(C)C	97% (active)	62% (active)	0	95% (active)	inactive	inactive	inactive	inactive
OC(CNc1ccnc(Nc2ccc(Cl)cc2)n1)c1ccccc1C(F)(F)F (stereo not drawn)	28%	22%	0	98% (active)	inactive	inactive	inactive	inactive
CCCC(C)Nc1nc(C)cc(N[C@@H](CC(C)C)C(=O)Nc2ccc(OC)cc2)n1 (stereo partly drawn)	68% (active)	18%	-1	98% (active)	inactive	inactive	inactive	inactive
COc1cc(NCC2(CNCc3cn(Cc4ccccc4)c4ccccc34)CCCCC2)nc2ccccc12	12%	65% (active)	5	95% (active)	inactive	inactive	inactive	inactive
CCC(O)(C#Cc1c(C)nc(N)nc1N)CC	-5%	63% (active)	2	97% (active)	inactive	inactive	inactive	inactive
Oc1ccc(CCNCCCCCCNCCc2ccc(Cl)cc2)c(Cl)c1O	30%	23%	-7	100% (active)	inactive	inactive	inactive	inactive
